From PubChem BioAssay come the findings set out here.

Records with an inconclusive call do not appear. Calls of active or inactive are those of the source.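 How the source made its calls, unless noted: active means viability at or below 30% in both replicate assays; inconclusive means viability at or below 30% in just one of the two assays; inactive means the rest.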

Experiment [1] in a line: Her2 expression decrease, cell viability multiplex – SKBR3 breast tumor cells, AlphaScreen, ATP viability, primary screen (AID 461;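 active means Her2 level under about 52% in both replicate screens, with viability over 70% of control, limit read from the data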;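 on Her2 level: lower value means less Her2 protein in the cells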;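 on viability: percent of carrier control wells set as 100% viability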). The following applies: SKBR3 Her2 protein level, 18-24 h, measured here: SKBR3 viability, ATP luminescence, at 10 µM. (In Alpha technology, singlet oxygen from a donor bead excites a nearby acceptor bead.)
Experiment [2] deals with Receptor tyrosine-protein kinase erbB-2 (Homo sapiens) (UniProt P04626). The experiment is described as above. The following applies: 18-24 h, at 10 µM, stronger effect = lower value.
Experiment [3] can be described thus: reduced viability of SK-BR-3 breast cancer cells – cell-based, 24 h, human, pilot screen (AID 572;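 active means viability at or below 10% of carrier control in both of two separate runs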;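 further: compound exposure lasted between 18 and 24 h rather than exactly 24 h; 100% = carrier-treated control wells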). The settings on record: SK-BR-3 viability, CellTiter-Glo luminescence, at 10 µM, stronger effect = lower value. Background: In ATP-based viability assays light output follows the ATP content of the culture.
Experiment [4] in a line: HUVEC growth inhibition – cell-based, human, primary screen (AID 575).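 Further: 100% = median of untreated cell wells with 0.1% DMSO on each plate.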 The following applies: HUVEC proliferation, CellTiter-Glo luminescence, 72 h; at 10 µM; stronger effect = lower value.
Experiment [5] can be described thus: H69AR cell proliferation blockers – human, duplicate replicates, primary screen (AID 580;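 active means viability at or under a set limit in both replicates, limit being median viability minus 3 SD, cut at about 48% in these data, passing the limit was not always enough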;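 further: 100% = mean luminescence of untreated wells and 0% = no signal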). The following applies: H69AR lung tumor cells viability, ATP luminescence, 72 h; at 10 µM; stronger effect = lower value.
Experiment [6] in a line: MRP1 drug-resistance reversers in H69AR cells – cell-based, doxorubicin co-treatment, pilot screen (AID 601;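 active means viability loss from added drug above about 55%, and viability with drug at most 40%, in both replicates, limit read from the data, passing the limit was not always enough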). The following applies: CellTiter-Glo, 72 h, at 10 µM; for differential viability (reversal): stronger effect = higher value.
A short description of experiment [7]: yeast transport mutant growth inhibition pilot in 384-well plates, post-Golgi transport modulator project (AID 636; in the data active means inhibition above about 31%). The settings on record: absorbance 615 nm, about 18 h, stronger effect = higher value.
Experiment [8] can be described thus: growth suppression of yeast trafficking mutant, preliminary HTS, modulators of trafficking downstream of Golgi apparatus project, 1536-format plate, OD 615 nm (AID 637; in the data active means inhibition above about 30%). The following applies: yeast transport mutant growth, absorbance 615 nm, 18 h; stronger effect = higher value.
A short description of experiment [9]: S. cerevisiae growth inhibition in permissive medium (OD615), pilot counter-assay for S. cerevisiae lifespan shortening project, permissive growth control (AID 705;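 active means growth inhibition above 25% in both replicates, a cutoff set 3 SD above the mean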). The settings on record: OD615, 24 h, at 10 µM, stronger effect = higher value.
The nature of experiment [10]: S. cerevisiae growth inhibition in restrictive medium, OD615, pilot screen, restrictive growth control, yeast lifespan reduction project (AID 706;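 active means growth inhibition above a set limit, 3 SD over mean compound inhibition, in both replicates, cut at about 43% in these data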;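 further: modified DeaD lifespan yeast strain shifted to restrictive glucose medium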). The following applies: OD615, 48 h, at 10 µM, stronger effect = higher value.
Experiment [11] in a line: doxorubicin toxicity protection in MRP-1 cells – H69AR cells, CellTiter-Glo, duplicate, MRP-1 activator project, pilot screen (AID 807;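 active means viability increase at or above a cutoff of the median across tested compounds plus 3 SD, cut at about 8.5% in these data, passing the limit was not always enough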;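 further: compound pretreatment 18-22 h then 72 h combined with doxorubicin; 0% = doxorubicin alone and 100% = vehicle without doxorubicin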). The settings on record: H69AR viability with doxorubicin, CellTiter-Glo luminescence; at 10 µM; stronger effect = higher value.
Experiment [12] in a line: viability of HCT116 without oncogenic beta-catenin – human colon tumor cells, pilot screen (AID 823;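 active means cell viability at or below a set limit in both duplicate runs, the limit being the all-compound median minus 4 SD, cut at about 23% in these data, passing the limit was not always enough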;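 further: 0% = wells killed by 20 µM Hyamine and 100% = untreated DMSO cell wells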). The following applies: HCT116 beta-catenin knockout viability, CellTiter-Glo, 60 h; at 10 µM; stronger effect = lower value.
Experiment [13] can be described thus: viability of PTEN-null HCT116 cells – cell-based, HCT116 clonal line, CellTiter-Glo, pilot screen (AID 824;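 active means viability at or below 27.92% in each of two runs, the all-compound median minus 4 SD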;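 further: 0% = 20 µM Hyamine control and 100% = vehicle cell control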). The settings on record: HCT116 PTEN-deleted viability, 60 h, at 10 µM, stronger effect = lower value.
Experiment [14] is described as follows: RAM pathway blockade in budding yeast – dse1pr::URA3 reporter, 5-FOA selection, pilot screen (AID 869;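 active means inhibition over a set limit, the all-compound mean plus 3 SD, in both replicate runs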;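 further: 0% = DMSO wells with no growth and 100% = 10 µM 1-NA-PP1 with full growth; RAM network block rescues cells from 5-FOA so hits raise OD615 growth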). The following applies: S. cerevisiae dse1pr::URA3 5-FOA growth, OD615, 2 d; at 10 µM; stronger effect = higher value; strain carries analog-sensitive mutant Cbk1 kinase.
A short description of experiment [15]: RAM signaling pathway blockade in yeast – S. cerevisiae, Pdr1DBD-CYC8 efflux-inhibited sensitized strain, primary screen (AID 1298;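 active means RAM network inhibition above 8.4% in each of two replicates, 3 SD over the compound average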;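 further: 0% = DMSO untreated cells without growth and 100% = 10 µM 1-NA-PP1 full growth; higher means more yeast growth rescued from 5-FOA killing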). The following applies: S. cerevisiae cbk1-as DSE1-URA3 strain, 5-FOA growth OD615, 2 d; at 50 µM; stronger effect = higher value.
The mark [16] stands for this setting: H69AR cells + 2 uM doxorubicin, measured here: viability with 2 uM doxorubicin, stronger effect = lower value.
Where [17] appears, read: H69AR cells, compound alone cytotoxicity.

Receptor tyrosine-protein kinase erbB-2 (Homo sapiens), sequence (P04626 whole entry, looked up): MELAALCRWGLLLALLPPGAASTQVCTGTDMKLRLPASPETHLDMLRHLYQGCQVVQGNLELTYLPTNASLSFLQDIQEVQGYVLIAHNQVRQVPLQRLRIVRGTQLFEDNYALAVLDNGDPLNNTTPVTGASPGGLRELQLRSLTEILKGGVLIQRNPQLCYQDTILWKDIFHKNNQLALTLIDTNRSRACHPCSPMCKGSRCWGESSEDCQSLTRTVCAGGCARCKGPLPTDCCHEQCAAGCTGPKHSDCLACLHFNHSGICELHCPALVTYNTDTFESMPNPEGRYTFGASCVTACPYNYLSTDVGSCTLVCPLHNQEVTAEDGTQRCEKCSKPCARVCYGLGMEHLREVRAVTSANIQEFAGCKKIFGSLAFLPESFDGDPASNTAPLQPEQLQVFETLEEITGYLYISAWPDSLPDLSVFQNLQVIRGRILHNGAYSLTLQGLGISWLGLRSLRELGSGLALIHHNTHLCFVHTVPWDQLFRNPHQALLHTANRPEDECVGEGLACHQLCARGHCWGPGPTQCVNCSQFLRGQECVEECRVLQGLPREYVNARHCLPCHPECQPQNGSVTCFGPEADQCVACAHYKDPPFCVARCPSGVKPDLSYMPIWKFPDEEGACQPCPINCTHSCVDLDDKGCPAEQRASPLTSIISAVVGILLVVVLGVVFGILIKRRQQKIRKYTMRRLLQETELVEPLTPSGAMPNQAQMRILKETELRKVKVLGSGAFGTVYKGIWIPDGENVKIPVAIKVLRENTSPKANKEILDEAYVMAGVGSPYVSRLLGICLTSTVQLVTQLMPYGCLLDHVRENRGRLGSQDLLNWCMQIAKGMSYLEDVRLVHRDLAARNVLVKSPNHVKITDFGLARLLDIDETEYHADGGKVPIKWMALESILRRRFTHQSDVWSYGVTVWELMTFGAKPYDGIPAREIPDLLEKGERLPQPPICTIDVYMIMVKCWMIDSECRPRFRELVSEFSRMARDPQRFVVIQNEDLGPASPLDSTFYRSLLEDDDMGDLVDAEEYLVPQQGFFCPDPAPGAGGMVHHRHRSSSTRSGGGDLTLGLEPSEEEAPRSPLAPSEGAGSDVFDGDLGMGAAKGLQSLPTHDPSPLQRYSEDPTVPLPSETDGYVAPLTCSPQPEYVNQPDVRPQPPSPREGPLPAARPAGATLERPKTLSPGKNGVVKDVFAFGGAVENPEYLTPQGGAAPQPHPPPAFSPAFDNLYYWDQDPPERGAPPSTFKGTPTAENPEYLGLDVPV

Turning to `CC1CN(c2c3c(nc4ncnn24)CCCC3)CC(C)O1` (configuration not stated), the viability in experiment [1] is 89.5%; in experiment [3] it was 89.5% (inactive); in experiment [4] it was 102% (inactive); in experiment [5], 90.7% (inactive); in experiment [6] (setting [16]) it was 86.2%; in [6] (setting [17]), 90.7%. For the same compound, the viability in experiment [12] was 88.9% (inactive); in [13], 90.8% (inactive). Moreover, the Her2 level in [2] was 88% (inactive). Also, the differential viability (reversal) in experiment [6] (H69AR cells + 2 uM doxorubicin) was 4.54% (inactive). In addition, the figures for the inhibition in [7], in experiment [8] and in experiment [14] were -4.87% (inactive), 2% (inactive) and 1.57% (inactive), respectively. Further, the growth inhibition in experiment [9] was 3.17% (inactive); in experiment [10], -4.12% (inactive). The viability increase in experiment [11] was -1.41% (inactive). Further, the RAM network inhibition in [15] is -1.85% (inactive).
As to `CC1Cc2ccccc2N1C(=O)C12CCC(C)(C(=O)C1)C2(C)C` (configuration not stated), the viability in experiment [1] is 136%; in experiment [3] it was 136% (inactive); in [4], 92.6% (inactive); in experiment [5], 82.1% (inactive); in experiment [6] (setting [16]) it was 74.3%; in experiment [6] (setting [17]), 82.1%. For the same compound, the viability is 85% (inactive) in [12] and 89.9% (inactive) in experiment [13]. For the same compound, in [2], the Her2 level is 123% (inactive). Moreover, in [6] (H69AR cells + 2 uM doxorubicin), the differential viability (reversal) is 7.82% (inactive). Moreover, the inhibition in [7] is -5.47% (inactive); in experiment [8], -4.84% (inactive); in [14], 0.8% (inactive). Also, the results for the growth inhibition in experiment [9] and in experiment [10] were -23.2% (inactive) and -14.9% (inactive), respectively. In addition, the viability increase in [11] was -0.66% (inactive). The RAM network inhibition in experiment [15] is 6.06% (inactive).
Consider `CCOc1ccc(NC(=O)C(C)Sc2nnc(C)n2C)cc1` (configuration not stated), for which the viability in experiment [1] was 92%; in [3] it was 92% (inactive); in [4], 97.6% (inactive); in experiment [5] it was 98.8% (inactive); in [6] (setting [16]), 96.1%; in experiment [6] (setting [17]) it was 98.8%. Further, the viability in experiment [12] was 95.7% (inactive); in [13] it was 93.9% (inactive). Besides, in experiment [2], the Her2 level is 126% (inactive). In addition, the differential viability (reversal) in experiment [6] (H69AR cells + 2 uM doxorubicin) was 2.75% (inactive). In addition, the inhibition is -1.33% (inactive) in experiment [7], -1.17% (inactive) in [8] and 0.705% (inactive) in experiment [14]. Moreover, the growth inhibition was -3.46% (inactive) in experiment [9] and 3.31% (inactive) in [10]. Further, in experiment [11], the viability increase is -0.82% (inactive). Moreover, the RAM network inhibition in experiment [15] is -0.63% (inactive).
In the case of `CCOC(=O)Cc1ccc(NS(=O)(=O)c2ccc(SC)cc2)cc1`, the viability in [1] was 89%; in experiment [3], 89% (inactive); in experiment [4], 67.9% (inactive); in experiment [5] it was 86.7% (inactive); in [6] (setting [16]), 82.8%; in experiment [6] (setting [17]), 86.7%. Also, the values for the viability in [12] and in experiment [13] were 94.4% (inactive) and 88.1% (inactive), respectively. Moreover, in experiment [2], the Her2 level is 88% (inactive). Further, in experiment [6] (H69AR cells + 2 uM doxorubicin), the differential viability (reversal) is 3.83% (inactive). In addition, the results for the inhibition in [7], in [8] and in experiment [14] were -5.54% (inactive), -5.08% (inactive) and 0.825% (inactive), respectively. The growth inhibition in experiment [9] was 6.06% (inactive); in experiment [10] it was -1.98% (inactive). The viability increase in [11] was -4.85% (inactive). Besides, the RAM network inhibition in experiment [15] was 2.83% (inactive).
As for `COc1cccc(C2=NOC(C(=O)Nc3cc(C)nn3-c3ccccc3)C2)c1OC` (configuration not stated), the viability is 93% in experiment [1]; 93% (inactive) in experiment [3]; 68.7% (inactive) in experiment [4]; 28.6% (active) in experiment [5]; 72.5% in experiment [6] (setting [16]); 28.6% in experiment [6] (setting [17]). Further, the viability was 68.3% (inactive) in experiment [12] and 60.2% (inactive) in experiment [13]. The Her2 level in experiment [2] was 91% (inactive). The differential viability (reversal) in experiment [6] (H69AR cells + 2 uM doxorubicin) is -43.9% (inactive). Also, the values for the inhibition in [7], in [8] and in [14] were 2.31% (inactive), -1.83% (inactive) and 2.12% (inactive), respectively. Besides, the growth inhibition is 1.31% (inactive) in experiment [9] and 12% (inactive) in [10]. Moreover, in experiment [11], the viability increase is -5.04% (inactive). For the same compound, the RAM network inhibition in experiment [15] is -0.06% (inactive).
As for `Cc1ccc(C)n1-n1c(C)nc2sc(-c3ccccc3)cc2c1=O`, the viability in experiment [1] was 89%; in experiment [3], 89% (inactive); in experiment [4] it was 80.3% (inactive); in experiment [5] it was 81.9% (inactive); in [6] (setting [16]), 90.8%; in experiment [6] (setting [17]) it was 81.9%. In addition, the viability in [12] is 54.6% (inactive); in [13] it was 61% (inactive). In experiment [2], the Her2 level is 106% (inactive). Moreover, the differential viability (reversal) in experiment [6] (H69AR cells + 2 uM doxorubicin) was -8.97% (inactive). The inhibition in [7] is -0.38% (inactive); in [8], 2.67% (inactive); in [14] it was 0.52% (inactive). The growth inhibition in experiment [9] is -3.25% (inactive); in [10], -27.4% (inactive). For the same compound, the viability increase in experiment [11] is 1.12% (inactive). For the same compound, the RAM network inhibition in experiment [15] was 9.68% (inactive).

As a reminder, the viability is a read-out of living cells in per cent, often relative to untreated cells. The term inhibition denotes the drop in the measured response relative to a control, in per cent.
